These results are taken from ChEMBL document CHEMBL3988442, “University of Dundee, Small-Polar-MMV Screening Library” (2021).

Parameters in all cases: scale not given: direction of the effect not stated beside the values
In test [1] the target is Protein translocase subunit SecA (Escherichia coli (strain K12)) (UniProt P10408). Description: Assay to Identify E. coli SecA ATPase Inhibitors. Format: functional. The following applies: 30 µM.
In test [2] the target is T1, Ubiquitin-activating enzyme e1, putative (Leishmania donovani (strain BPK282A1)) (UniProt E9BSI1).
T1 sequence (whole entry): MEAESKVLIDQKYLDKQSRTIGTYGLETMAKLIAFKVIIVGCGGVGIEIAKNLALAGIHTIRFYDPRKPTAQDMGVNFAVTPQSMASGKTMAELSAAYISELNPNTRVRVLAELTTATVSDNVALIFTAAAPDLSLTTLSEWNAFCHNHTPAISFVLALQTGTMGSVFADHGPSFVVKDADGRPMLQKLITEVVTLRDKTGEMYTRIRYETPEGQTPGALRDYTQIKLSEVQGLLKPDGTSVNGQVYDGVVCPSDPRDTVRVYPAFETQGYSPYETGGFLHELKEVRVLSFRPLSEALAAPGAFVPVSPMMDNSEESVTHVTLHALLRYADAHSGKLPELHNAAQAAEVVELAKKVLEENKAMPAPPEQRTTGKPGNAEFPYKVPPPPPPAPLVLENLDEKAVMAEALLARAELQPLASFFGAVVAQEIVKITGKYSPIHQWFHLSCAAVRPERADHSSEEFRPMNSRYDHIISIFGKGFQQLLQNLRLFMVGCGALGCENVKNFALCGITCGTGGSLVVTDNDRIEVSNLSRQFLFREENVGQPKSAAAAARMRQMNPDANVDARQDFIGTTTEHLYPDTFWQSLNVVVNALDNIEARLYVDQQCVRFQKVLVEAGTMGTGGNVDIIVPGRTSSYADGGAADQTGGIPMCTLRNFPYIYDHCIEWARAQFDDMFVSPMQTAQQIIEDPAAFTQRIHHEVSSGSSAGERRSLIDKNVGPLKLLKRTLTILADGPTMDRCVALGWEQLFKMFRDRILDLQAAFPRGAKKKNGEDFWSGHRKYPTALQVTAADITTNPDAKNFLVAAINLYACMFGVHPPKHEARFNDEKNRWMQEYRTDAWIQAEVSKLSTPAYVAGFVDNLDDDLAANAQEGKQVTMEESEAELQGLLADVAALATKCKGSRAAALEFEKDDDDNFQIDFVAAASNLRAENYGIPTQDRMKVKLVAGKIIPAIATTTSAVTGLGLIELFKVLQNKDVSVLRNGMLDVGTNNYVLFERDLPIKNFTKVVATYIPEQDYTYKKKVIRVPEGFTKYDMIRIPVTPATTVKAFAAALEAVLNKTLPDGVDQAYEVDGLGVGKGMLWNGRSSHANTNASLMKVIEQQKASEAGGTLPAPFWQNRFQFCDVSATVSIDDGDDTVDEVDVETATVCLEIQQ
Briefly: Leishmania donovani Ubiquitin Activating Enzyme (LdE1). The settings on record: 30 µM. In kind it is functional.

Test [3] has as its target AMP-activated protein kinase, AMPK (Homo sapiens) (UniProt P54646+O43741+P54619+Q9UGJ0+Q9Y478+Q13131+Q9UGI9). Description: AMP-dependent Kinase enzyme assay. An in vitro enzyme assay that detects ADP turnover that is directly proportional to AMPK activity. This uses naive AMPK that is activated during the assay with MK-8722. Format: functional. The settings on record: 30 µM.

For test [4], the target named is Sialic acid-binding Ig-like lectin 9 (Homo sapiens) (UniProt Q9Y336). Description: Hs-Siglec9 ALPHAscreen SOP 20170721. The following applies: 10 µM. For orientation: In Alpha technology, singlet oxygen from a donor bead excites a nearby acceptor bead.
Sialic acid-binding Ig-like lectin 9 (Homo sapiens), sequence (Q9Y336 whole entry): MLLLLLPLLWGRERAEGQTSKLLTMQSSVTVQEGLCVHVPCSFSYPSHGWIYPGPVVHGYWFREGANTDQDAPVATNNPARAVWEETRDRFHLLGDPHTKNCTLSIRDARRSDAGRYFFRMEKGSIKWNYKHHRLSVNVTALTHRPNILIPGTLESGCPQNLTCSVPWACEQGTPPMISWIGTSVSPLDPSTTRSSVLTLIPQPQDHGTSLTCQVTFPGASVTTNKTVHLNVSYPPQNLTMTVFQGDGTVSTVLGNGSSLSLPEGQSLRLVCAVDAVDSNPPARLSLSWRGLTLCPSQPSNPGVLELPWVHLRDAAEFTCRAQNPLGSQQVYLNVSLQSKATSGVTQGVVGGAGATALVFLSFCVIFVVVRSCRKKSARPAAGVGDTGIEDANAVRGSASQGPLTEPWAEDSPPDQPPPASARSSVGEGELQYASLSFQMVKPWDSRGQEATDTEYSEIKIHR
The test system of the next test is Trypanosoma cruzi. Description: Trypanosoma cruzi phosphomannomutase and mannose-1-phosphate guanylyltransferase assay. In kind it is functional. The settings on record: 10 µM.
Test [5] deals with T2, Arginase-2, mitochondrial (Homo sapiens) (UniProt P78540).
T2 sequence (whole entry): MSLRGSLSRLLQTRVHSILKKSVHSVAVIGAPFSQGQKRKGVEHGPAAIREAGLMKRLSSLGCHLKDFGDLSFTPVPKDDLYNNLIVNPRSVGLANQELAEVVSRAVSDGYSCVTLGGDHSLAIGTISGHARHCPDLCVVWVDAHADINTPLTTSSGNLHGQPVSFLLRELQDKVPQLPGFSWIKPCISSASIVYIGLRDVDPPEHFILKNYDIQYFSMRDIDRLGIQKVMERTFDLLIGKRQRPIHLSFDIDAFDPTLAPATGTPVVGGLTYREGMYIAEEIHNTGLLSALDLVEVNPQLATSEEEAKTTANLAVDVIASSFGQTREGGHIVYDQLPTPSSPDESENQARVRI
Briefly: in vitro enzyme assay to detect the production of urea directly proportional to the activity of Arginase II. Note: in the data most compounds retested in dose-response had high values. In kind it is functional. The following applies: 33.3 µM.

Test [6] deals with T3, Proteasome subunit beta (Trypanosoma cruzi) (UniProt O96673).
T3 sequence (whole entry): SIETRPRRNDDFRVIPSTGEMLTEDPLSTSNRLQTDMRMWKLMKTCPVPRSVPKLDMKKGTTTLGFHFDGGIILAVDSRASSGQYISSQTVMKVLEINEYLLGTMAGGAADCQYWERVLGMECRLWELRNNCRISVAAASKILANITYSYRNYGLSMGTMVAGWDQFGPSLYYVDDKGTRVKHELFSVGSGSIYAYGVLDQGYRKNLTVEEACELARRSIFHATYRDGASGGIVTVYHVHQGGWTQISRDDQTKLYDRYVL
Description: Trypanosoma cruzi proteasome chymotrypsin-like activity (TcProtChymo) assay. Note: in the data most compounds retested in dose-response had high values. The following applies: 9.37 µM. In kind it is functional.

The species entered for a further test is Homo sapiens. Description: To identify inhibition of the IFN signalling (Jak-Stat) pathway via expression of an eGFP reporter gene under the control of an IFN-stimulated response element (ISRE) containing MxA promoter. Format: functional. The following applies: 30 µM. Background: In a reporter assay the amount or activity of a reporter protein is the signal.

For test [7], the target named is T4, Tyrosyl-tRNA synthetase, putative (Trypanosoma cruzi (strain CL Brener)) (UniProt Q4DSP6).
T4 sequence (whole entry): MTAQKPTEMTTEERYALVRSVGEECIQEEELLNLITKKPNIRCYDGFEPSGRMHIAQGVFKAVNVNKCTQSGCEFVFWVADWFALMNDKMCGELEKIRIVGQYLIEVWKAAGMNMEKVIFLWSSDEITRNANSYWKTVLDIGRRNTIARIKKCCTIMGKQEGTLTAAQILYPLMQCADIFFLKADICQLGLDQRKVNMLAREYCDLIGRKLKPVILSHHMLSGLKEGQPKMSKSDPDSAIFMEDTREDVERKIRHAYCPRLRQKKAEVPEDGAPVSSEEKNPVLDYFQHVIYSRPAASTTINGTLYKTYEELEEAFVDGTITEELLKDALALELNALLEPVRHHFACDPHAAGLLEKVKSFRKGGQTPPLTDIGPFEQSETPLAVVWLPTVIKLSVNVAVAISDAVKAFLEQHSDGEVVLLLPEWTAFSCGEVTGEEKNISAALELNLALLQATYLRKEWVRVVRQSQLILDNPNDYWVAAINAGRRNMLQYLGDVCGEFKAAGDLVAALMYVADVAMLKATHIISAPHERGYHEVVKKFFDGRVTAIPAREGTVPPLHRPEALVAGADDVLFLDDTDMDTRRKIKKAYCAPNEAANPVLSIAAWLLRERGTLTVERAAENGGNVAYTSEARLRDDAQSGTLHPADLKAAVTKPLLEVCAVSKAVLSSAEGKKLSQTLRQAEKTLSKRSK
Description: Trypanosoma cruzi tyrosyl tRNA synthetase (TcYRS) _High Tyrosine SOP. Note: in the data most compounds retested in dose-response had high values. Format: functional. The following applies: 30 µM.

For test [8], the target named is T4, Tyrosyl-tRNA synthetase, putative (Trypanosoma cruzi (strain CL Brener)). Description: Trypanosoma cruzi tyrosyl tRNA synthetase (TcYRS) SOP. The following applies: 30 µM. Format: functional.
Test [9] concerns the target Chromo domain-containing protein 1 (Saccharomyces cerevisiae (strain ATCC 204508 / S288c) (Baker's yeast)) (UniProt P32657). Description: ScCHD-1 Enzyme Inhibition Assay. Note: in the data most compounds retested in dose-response had high values. In kind it is functional. The settings on record: 30 µM.

For some of these results: Potency and affinity values are given separately.

Chromo domain-containing protein 1 (Saccharomyces cerevisiae (strain ATCC 204508 / S288c) (Baker's yeast)), sequence (P32657 whole entry, the tested form may be a part): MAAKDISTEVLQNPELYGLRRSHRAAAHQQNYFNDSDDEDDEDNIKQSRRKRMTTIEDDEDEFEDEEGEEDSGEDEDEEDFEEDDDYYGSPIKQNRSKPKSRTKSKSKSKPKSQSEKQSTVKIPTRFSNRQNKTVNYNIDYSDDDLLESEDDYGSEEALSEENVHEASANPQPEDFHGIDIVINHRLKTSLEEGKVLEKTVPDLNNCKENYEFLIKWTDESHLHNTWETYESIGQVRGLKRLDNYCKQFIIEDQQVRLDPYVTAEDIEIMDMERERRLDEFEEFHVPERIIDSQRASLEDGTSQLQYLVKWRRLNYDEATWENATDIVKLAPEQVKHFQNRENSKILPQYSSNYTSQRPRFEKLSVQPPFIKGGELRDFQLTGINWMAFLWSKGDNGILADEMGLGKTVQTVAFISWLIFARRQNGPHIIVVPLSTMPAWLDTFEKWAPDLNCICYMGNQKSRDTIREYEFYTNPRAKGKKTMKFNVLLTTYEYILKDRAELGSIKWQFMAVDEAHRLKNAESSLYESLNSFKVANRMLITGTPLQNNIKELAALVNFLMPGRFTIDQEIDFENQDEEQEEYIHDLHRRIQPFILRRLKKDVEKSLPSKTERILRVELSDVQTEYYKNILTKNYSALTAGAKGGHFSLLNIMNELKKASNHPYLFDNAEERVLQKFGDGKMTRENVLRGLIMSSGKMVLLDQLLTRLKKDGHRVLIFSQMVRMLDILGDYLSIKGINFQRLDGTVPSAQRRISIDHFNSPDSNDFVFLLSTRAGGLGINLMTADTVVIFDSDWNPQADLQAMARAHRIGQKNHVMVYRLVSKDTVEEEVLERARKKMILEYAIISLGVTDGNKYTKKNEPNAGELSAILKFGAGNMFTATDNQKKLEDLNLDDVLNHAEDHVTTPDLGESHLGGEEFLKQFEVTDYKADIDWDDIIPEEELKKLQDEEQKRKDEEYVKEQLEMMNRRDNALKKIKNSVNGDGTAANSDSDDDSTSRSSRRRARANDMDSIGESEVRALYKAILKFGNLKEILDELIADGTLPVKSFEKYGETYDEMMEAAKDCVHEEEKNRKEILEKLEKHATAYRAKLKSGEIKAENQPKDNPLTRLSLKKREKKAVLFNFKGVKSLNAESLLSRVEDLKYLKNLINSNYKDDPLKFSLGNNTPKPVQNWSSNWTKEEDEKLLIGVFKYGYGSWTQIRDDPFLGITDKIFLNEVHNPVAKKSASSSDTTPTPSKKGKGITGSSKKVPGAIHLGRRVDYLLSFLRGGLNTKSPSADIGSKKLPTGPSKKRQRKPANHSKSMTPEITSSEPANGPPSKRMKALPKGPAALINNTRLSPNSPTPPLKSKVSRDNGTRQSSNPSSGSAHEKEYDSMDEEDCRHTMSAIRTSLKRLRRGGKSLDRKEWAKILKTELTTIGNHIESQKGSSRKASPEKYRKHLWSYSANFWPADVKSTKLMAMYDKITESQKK
Protein translocase subunit SecA (Escherichia coli (strain K12)), sequence (P10408 whole entry): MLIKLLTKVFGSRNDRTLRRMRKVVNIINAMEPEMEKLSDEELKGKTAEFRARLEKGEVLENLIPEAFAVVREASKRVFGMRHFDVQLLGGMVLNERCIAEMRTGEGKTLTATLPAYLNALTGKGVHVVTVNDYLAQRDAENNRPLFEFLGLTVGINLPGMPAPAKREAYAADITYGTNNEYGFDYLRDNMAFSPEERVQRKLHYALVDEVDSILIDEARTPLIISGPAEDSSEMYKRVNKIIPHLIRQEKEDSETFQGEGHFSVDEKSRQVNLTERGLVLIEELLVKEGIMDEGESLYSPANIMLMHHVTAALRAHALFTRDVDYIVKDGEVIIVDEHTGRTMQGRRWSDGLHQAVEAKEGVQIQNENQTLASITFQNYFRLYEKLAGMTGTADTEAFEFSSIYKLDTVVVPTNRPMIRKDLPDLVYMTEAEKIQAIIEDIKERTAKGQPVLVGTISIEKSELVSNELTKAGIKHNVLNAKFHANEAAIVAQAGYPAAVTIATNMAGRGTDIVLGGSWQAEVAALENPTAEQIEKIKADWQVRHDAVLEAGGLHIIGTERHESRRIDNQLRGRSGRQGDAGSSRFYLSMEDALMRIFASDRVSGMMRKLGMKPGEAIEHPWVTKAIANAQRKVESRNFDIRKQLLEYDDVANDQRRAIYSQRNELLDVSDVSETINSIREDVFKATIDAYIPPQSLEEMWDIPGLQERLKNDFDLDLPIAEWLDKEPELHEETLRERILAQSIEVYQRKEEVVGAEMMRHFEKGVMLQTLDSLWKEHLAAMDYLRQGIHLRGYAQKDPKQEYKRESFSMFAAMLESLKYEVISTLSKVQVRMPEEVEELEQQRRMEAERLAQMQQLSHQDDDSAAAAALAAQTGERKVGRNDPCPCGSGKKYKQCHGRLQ

For the compound `CN(C(=O)Cn1nc(-c2ccc(F)cc2)ccc1=O)C1CCS(=O)(=O)C1` (stereo unspecified), the Percent Effect in test [1] is -7.39%; in [2], 10.5%; in test [3], 7.4%; in test [4], 10.6%; with Trypanosoma cruzi, 1.85%; in [5], -16.6%. In addition, the Percent Effect was 6.81% in [6]; -4.86% in the test filed under Homo sapiens; 3.19% in test [7]; 7.79% in test [8]; -3.65% in test [9].

`CC(C)c1noc(CCC(=O)NC(C)c2nnc3n2CCCCC3)n1` (stereo unspecified): the Percent Effect in [1] was -2.21%; in [2], -2.7%; in test [3] it was -3.53%; in test [4], -8.65%; in the test with Trypanosoma cruzi, -1.47%; in [5], -2.23%. The Percent Effect in test [6] was 2.83%; in the test filed under Homo sapiens, -7.58%; in test [7], -9.68%; in test [8], 1.24%; in test [9], 80%.

For the compound `Cc1nccn1-c1nccnc1C1CCN(Cc2ccc(F)cc2)CC1`, the Percent Effect in test [1] is -2.09%; in test [2] it was 21.3%; in test [3], 4.62%; in test [4] it was -5.84%; with Trypanosoma cruzi, 5.91%; in [5], -2.56%. The Percent Effect in test [6] is 15.2%; in the test filed under Homo sapiens, 7.46%; in test [7], 4.25%; in test [8], 16.7%; in [9] it was -4.22%.

On to `Clc1ccccc1-c1nc(CNCCn2cccn2)cs1`, for which the Percent Effect is -1.85% in test [1]; -15.8% in [2]; 2.49% in test [3]; -0.874% in [4]; 9.02% in the test with Trypanosoma cruzi; 0.383% in test [5]. For the same compound, the Percent Effect came to 10.9% in [6]; 13.7% in the test filed under Homo sapiens; 9.31% in [7]; 17.1% in test [8]; 14.2% in [9].

`NS(=O)(=O)CCNC(=O)c1nnn(-c2ccc(F)cc2)c1C1CC1`: the Percent Effect in test [1] was -0.864%; in [2], 8.11%; in [3], -3.7%; in test [4], 0.877%; in the test with Trypanosoma cruzi, 3.91%; in [5], 14.6%. For the same compound, the Percent Effect in test [6] is 19.5%; in the test listed under Homo sapiens it was -4.31%; in [7], 9.9%; in test [8], 15.8%; in [9], -4.04%.

In the case of `CN(C)C(=O)N1C[C@@H]2CC[C@H](C1)N(Cc1ccc3nsnc3c1)C2`, the Percent Effect is -2.91% in [1]; -1.39% in test [2]; -8.41% in test [3]; -5.35% in test [4]; -2.04% with Trypanosoma cruzi; 4.42% in test [5]. In addition, the Percent Effect in [6] is 13.2%; in the test listed under Homo sapiens, -11.8%; in [7], 0%; in test [8], 2.56%; in test [9] it was -0.102%.

Take `CS(=O)(=O)NC[C@]12COC[C@H]1CN(CC1CCCC1)C2`: the Percent Effect in test [1] was -4.19%; in test [2], 5.41%; in [3], 8.19%; in test [4], -4.23%; with Trypanosoma cruzi it was -4.79%; in [5] it was 1.59%. For the same compound, the Percent Effect turned out to be 20.1% in test [6]; 0.262% in the test listed under Homo sapiens; 2.16% in test [7]; 7.69% in test [8]; 0.895% in test [9].

On to `CNS(=O)(=O)c1ccc(C(=O)N2CCCC2c2ccccc2)o1` (stereo unspecified), for which the Percent Effect in [1] is -6.62%; in test [2] it was 13.2%; in test [3] it was 2.8%; in [4] it was 2.47%; with Trypanosoma cruzi, 2.15%; in [5] it was -3.6%. For the same compound, the Percent Effect is -2.96% in test [6]; -6.57% in the test listed under Homo sapiens; 6.4% in [7]; 18.5% in test [8]; 1% in test [9].

With `OCC1CCCN1c1cc(NCc2ccc(Cl)s2)ncn1` (stereo unspecified), the Percent Effect is 0.246% in [1]; 8.86% in [2]; -3.63% in test [3]; -2.18% in test [4]; -1.95% with Trypanosoma cruzi; -3.66% in [5]. In addition, the Percent Effect in test [6] is 24%; in the test listed under Homo sapiens, 74.3%; in test [7], 4.17%; in test [8], 15.2%; in [9], -15.5%.

For `Cc1ncnc2c1CCN(c1cc(C(F)(F)F)ncn1)CC2`, the Percent Effect in [1] was -2.66%; in test [2], 13.3%; in [3], -0.456%; in test [4], -3.31%; in the test on Trypanosoma cruzi it was -3.09%; in test [5] it was -58.2%. The Percent Effect in [6] was 13.7%; in the test listed under Homo sapiens it was 4.55%; in [7], 0%; in test [8] it was 2.5%; in test [9], -7.43%.

For the compound `O=C(c1cnoc1)N1CCC[C@]2(C[C@@H](OCc3ccccn3)CO2)C1`, the Percent Effect is -1.86% in test [1]; 21.9% in [2]; -6.83% in [3]; 23.6% in test [4]; 5.56% in the test with Trypanosoma cruzi; -1.6% in test [5]. Moreover, the Percent Effect was 12.8% in test [6]; 1.81% in the test filed under Homo sapiens; 6.25% in test [7]; 8.64% in test [8]; -6.46% in test [9].
